In PubChem BioAssay AID504332 (National Center for Advancing Translational Sciences (NCATS), 2011):
Among all 350,000 compounds or so, about 31,000 (8.9%) were called active. Inconclusive results (about 15%) are left out. Only a selection was taken, and actives are over-represented in it overall. A number with no mark means an inactive call. Calls follow the shape of the dose curve; as a rule, active = well fitted inhibition curve with a large enough effect; inconclusive = small, poorly fitted or top-dose-only effect; inactive = no such curve, though single readings can be large or run the other way.

Molecular target: Histone-lysine N-methyltransferase EHMT2 (Homo sapiens) (UniProt Q96KQ7)
Sequence (Q96KQ7 913-1193 limits assumed): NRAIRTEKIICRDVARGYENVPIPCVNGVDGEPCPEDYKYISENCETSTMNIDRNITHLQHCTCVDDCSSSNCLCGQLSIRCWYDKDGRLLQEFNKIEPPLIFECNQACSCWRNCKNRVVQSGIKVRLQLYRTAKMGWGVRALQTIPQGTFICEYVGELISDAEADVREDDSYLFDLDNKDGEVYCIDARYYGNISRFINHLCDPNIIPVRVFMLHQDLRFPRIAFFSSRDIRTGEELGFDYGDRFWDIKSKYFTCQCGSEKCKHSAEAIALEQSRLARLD
Assay: qHTS Assay for Inhibitors of Histone Lysine Methyltransferase G9a; also: nearly all actives have a fitted effect of over 75% in size
Details: G9a H3K9 monomethylation, AlphaScreen, 2 h; series mostly up to 59 µM; activity, negative = inhibition: at the top concentration
From the text: Methylated lysines, on the N-terminal tails of histone proteins serve as epigenetic markers to recruit factors that can then modify local chromatin structure to lead to functional consequences. G9a and other members of the SUV39 family of the SET domain-containing superfamily of histone lysine methyltransferases (HMT) have been identified to specifically methylate Lys9 of histone H3 (H3K9). G9a catalyzes the mono- and di-methylation of H3K9 in mammalian euchromatic regions, where the resulting H3K9me2 is indicative of transcriptional repression. […] The inhibition of G9a will result in transcriptional activation and work synergistically with DNA methyltransferase and histone deacetylase inhibitors, to kill cancer cells. This qHTS assay for identification of G9a inhibitors is a chemiluminescence based AlphaScreen (PerkinElmer). Methylation of biotinylated-histone peptide is measured through specific antibody-based detection, in conjunction with streptavidin-coated donor and anti-IgG antibody-coated acceptor beads. The method is particularly well suited for detection of inhibitors acting by the desired histone peptide competitive mechanism and is applicable to testing other HMTs. Although AlphaScreen has significant advantages with its utility in a variety of epigenetic target assays, the primary screening data provided in this deposition should be used with caution due to the prevalence of screening artifacts. An AlphaScreen counterscreen is highly recommended to be run against any putative actives to eliminate non specific artifacts. Alternatively, one can use other AlphaScreen assays in PubChem to filter out promiscuous hits. Quinn et al. A chemiluminescence-based method for identification of histone lysine methyltransferase inhibitors. Mol Biosyst 6(5): 782-8. 2010. PMID: 20567762 [2] Baell,Holloway. New substructure filters for removal of pan assay interference compounds (PAINS) from screening libraries and for their exclusion in bioassays. J Med Chem. 53(7):2719-40. 2010. PMID: 20131845 NIH Molecular Libraries Probe Production Network [MLPCN] NIH Chemical Genomics Center [NCGC] Structural Genomics Consortium (SGC) NIH Grant: 5U54 MH084681-02
To each well of a 1,536w plate, 2ul of HMT enzyme (final 20nM) were added, using a nanoliter dispenser. The G9a- and GLP-inhibitor BIX-01294 (CID: 25150857) are used as an intraplate control, with a 16-point titration in duplicate. A Kalypsys pin-tool transferred 23nl of library compound solution in DMSO to each well. Following a 15 min incubation of enzyme with compounds at room temperature, 1ul mixture of b-H3K9 peptide substrate (final 500nM) and SAM cofactor (final 20uM) were added. Reactions were allowed to proceed at room temperature for 2 hours. Methylated b-H3K9 peptide product was detected with 0.5 ug/mL rabbit polyclonal anti-monomethyl histone H3K9 antibody (Abcam Inc., Cambridge, MA) and 20 ug/mL each streptavidin-coated donor and anti-rabbit IgG acceptor AlphaScreen beads. Antibody and beads were added in a 1ul dispense, for a final volume of 4ul, and plates were incubated, protected from the light, for 10 min at room temperature. Microplates were then read on an EnVision multilabel plate reader using the 1,536 plate HTS AlphaScreen aperture (excitation time 80 ms, measurement time 240 ms).
% is scaled to controls: 0 for no effect and ±100 for the full control effect; potency is read from the fitted curve at half-maximal effect.

In the case of Cc1ccc(Oc2ccc(N)cc2)cc1, the Potency is reported as 50.1 µM (active).
O=C(Cn1c[n+](CC(=O)c2ccc([N+](=O)[O-])cc2)cn1)c1ccc([N+](=O)[O-])cc1 was tested, and the Potency was “inactive”.
O=C(CC(n1cncn1)C(Cl)(Cl)Cl)c1ccc([N+](=O)[O-])cc1 (stereo not drawn) was tested, and the Potency was 10 µM (active).
With O=C(O)[C@@H](S)[C@H](S)C(=O)O the Potency was 6.31 µM (active).
With S=C(NNC(=S)NC1CC2C=CC1C2)NC1CC2C=CC1C2 (stereo not drawn) the Potency was 2 µM (active).
O=S(=O)(c1ccc2nc(NCc3ccccc3Cl)ccc2c1)N1CCCCC1 was tested, and the Potency was 7.94 µM (active).
In the case of CCN1CCN(CC(=O)c2cc(OC)c(OC)c(OC)c2)CC1, the Potency is reported as 39.8 µM (active).
CN(C)N=Nc1ccc2nc[nH]c2c1 was tested, and the Potency was 1.78 µM (active).
In the case of O=C(CSc1nnc(-c2cccnc2)n1Cc1ccco1)c1ccc(Cl)c(Cl)c1, the Potency is reported as 50.1 µM (active).
O=C(CSc1nnc(-c2cnccn2)n1Cc1ccco1)c1ccc(Cl)c(Cl)c1 was tested, and the Potency was 50.1 µM (active).
COc1ccc(C(=O)CSc2nnc(COc3ccccc3)n2Cc2ccco2)cc1 was tested, and the Potency was 50.1 µM (active).
C(=C\c1ccccc1)/CSc1nnc(-c2cccnc2)n1Cc1ccco1 was tested, and the Potency was 50.1 µM (active).

Going from CC(C)(C)c1ccc(OC2=CS(=O)(=O)c3ccccc32)cc1 to CCOC(=O)c1ccccc1CN1C(=O)c2ccccc2S1(=O)=O, the “activity, negative = inhibition” value rises from -27.5% [at 102 µM] to 28.8% [at 102 µM].

Going from O=C(c1ccncc1)c1ccc([N+](=O)[O-])cc1 to COc1ccc(/C(C)=N/NC(=O)c2ccc3nc[nH]c3c2)cc1, the “activity, negative = inhibition” value rises from -22.8% [at 102 µM] to 68% [at 102 µM].

Going from COc1ccc(NC(=O)CN(C)C(=O)c2cccc(S(=O)(=O)N3CCN(c4ccccc4)CC3)c2)cc1 to COC(=O)c1cccc(NC(=O)CN2CCC(NC(=O)c3cc(OC)c(OC)c(OC)c3)CC2)c1, the “activity, negative = inhibition” value rises from -46.2% [at 102 µM] to -30% [at 102 µM].

Going from COc1cc(C(=O)N2CCN(C)CC2)cc(OC)c1OC to CCc1ccc(C(=O)NNC(=O)C2CCN(c3ncnc4sc(C)c(C)c34)CC2)cc1, the “activity, negative = inhibition” value rises from -4.42% [at 102 µM] to -1.98% [at 102 µM].

Compared with C=CCn1c(CNC(=O)c2ccco2)nnc1SCC(=O)c1ccc(OC)cc1, CCC1(CC)NC(=O)N(CC(=O)OCC(=O)c2cc(C)c(C)cc2C)C1=O is lower in “activity, negative = inhibition” value: 12.4% [at 102 µM] for the first, -8.44% [at 102 µM] for the second.

Going from Cc1ccc(S(=O)(=O)c2ccc(Oc3ccccc3)cc2)cc1 to Cc1ccc(S(=O)(=O)c2c(Nc3cccc(Cl)c3)sc(C(=O)c3ccc4c(c3)OCO4)c2N)cc1, the “activity, negative = inhibition” value falls from 65.5% to -12.4%.

First: NC(=O)NC(=O)C(OC(=O)CCNS(=O)(=O)c1ccccc1)c1ccccc1 (stereo not drawn)
Second: CCOC(=O)Cc1csc(NC(=O)CSc2nnc(-c3cccnc3)n2Cc2ccco2)n1
The “activity, negative = inhibition” value of the first is lower: -49.4% for the first, -47.7% for the second.

First: CCCS(=O)(=O)Nc1cccc(-c2cn3ccsc3n2)c1
Second: Cc1ccc(Nc2ccc3cc(S(=O)(=O)N4CCCCC4)ccc3n2)cc1F
The “activity, negative = inhibition” value of the first is lower: -45.7% for the first, 1.39% for the second.

Compared with COc1ccc(CNC(=O)CCc2c(C)nn(-c3ccc(N4CCCC4)nn3)c2C)cc1, Cc1cccc(CNC(=O)c2cnc3sc(N4CCCCC4)nn3c2=O)c1 is lower in “activity, negative = inhibition” value: 11.4% for the first, 7.83% for the second.

First: CCCC12CN3CC(CCC)(CN(C1)C3c1c[nH]c3ccc(OC)cc13)C2=O (stereo not drawn)
Second: CCn1c(CNC(=O)C23CC4CC(CC(C4)C2)C3)nnc1SCC(=O)Nc1ccc(OC)cc1
The “activity, negative = inhibition” value of the first is lower: -41.5% for the first, 4.32% for the second.

Compared with Cc1ccc(-c2nc(SCc3ccc(Br)cc3)n3[nH]c(=O)cc3n2)cc1, Cc1cc(C)c2oc(-c3cccc(NC(=O)c4cccc(F)c4)c3C)nc2c1 is lower in “activity, negative = inhibition” value: -1.28% for the first, -3.15% for the second.

First: NC(=O)C(=O)N/N=C/c1ccc([N+](=O)[O-])o1
Second: CC/C(O)=N\S(=O)(=O)c1ccc(N=NN(C)C)cc1
The “activity, negative = inhibition” value of the first is higher: 26.4% for the first, -8.72% for the second.

Compared with O=S(=O)(c1ccc2nc(N3CCN(c4cccc(Cl)c4)CC3)ccc2c1)N1CCCCC1, Cc1ccc(Cl)cc1N(C)C(=O)C1CCCN(c2ncnc3onc(-c4ccc(F)cc4)c23)C1 (stereo not drawn) is lower in “activity, negative = inhibition” value: 8.8% for the first, -6.61% for the second.

Compared with O=C(CSc1nnc(-c2cccnc2)n1Cc1ccco1)c1ccc(Cl)cc1, O=C(COc1ccc(Cl)cc1)Nc1ccc(-c2nc3cc(Cl)ccc3o2)c(O)c1 is higher in “activity, negative = inhibition” value: -8.68% for the first, 35.9% for the second.

Compared with Cc1cc(C)cc(N)c1, O=C(CSc1nnc(COc2ccc(Cl)cc2)n1Cc1ccco1)N1CCNC1=O is lower in activity, negative = inhibition: 2.02% [at 0.501 µM] for the first, -16.3% [at 0.501 µM] for the second.

Going from Cc1ccc(NC(=O)Cc2nc(COC(=O)C(C)NS(=O)(=O)c3ccc(C)cc3)cs2)cc1 (stereo not drawn) to CCc1ccc(NC(=O)CSc2nnc(-c3cnccn3)n2Cc2ccco2)cc1, the activity, negative = inhibition falls from -6.75% [at 12.7 µM] to -31.5% [at 12.7 µM].

Compared with Cc1ccc(NC(=O)CSc2nnc(-c3cnccn3)n2Cc2ccco2)cc1C, Cc1ccccc1CSc1nnc(-c2cccnc2)n1N is lower in activity, negative = inhibition: 7.37% [at 12.7 µM] for the first, 3.07% [at 12.7 µM] for the second.

Compound Cn1c(Cc2csc(N)n2)nnc1SC/C=C/c1ccccc1 has an activity, negative = inhibition of 12.8% [at 12.7 µM].

For COc1ccc2c3c(c(=O)oc2c1)C1O[C@](CCCCN2C(=O)c4ccccc4C2=O)(Cc2c1ccc1ccccc21)O3, the activity, negative = inhibition was -1.18% [at 2.33 µM].
